According to PubChem BioAssay (NCI):
Where “and” joins values, the source holds several entries; their conditions need not be identical. Equal values may be shown once. Compounds without any hit were thinned out: in the full panel of roughly 83,000, 20% have a hit.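 How to read the values: 0–100, growth inhibition (40 = 60% inhibited); 0, no net growth; -100 to 0, cell death (-40 = 40% of starting cells died; -100 = all dead).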 Calls of active or inactive are those of the source. How the source made its calls: active means growth percent below 10; inactive means the rest.

Columns and labels:
Assay in all cases: NCI-60 one-dose screen, 48 h (100 = growth as untreated, 0 = no growth, -100 = all killed)
Conditions in all cases: 10 µM unless noted
NCI-H23 lung = system: NCI-H23 lung
NCI-H226 lung = system: NCI-H226 lung
NCI-H322M lung = system: NCI-H322M lung
HOP-62 NSCLC = system: HOP-62 NSCLC
NCI-H460 lung = system: NCI-H460 lung
HOP-92 NSCLC = system: HOP-92 NSCLC
NCI-H522 lung = system: NCI-H522 lung
A549/ATCC NSCLC = system: A549/ATCC NSCLC
786-0 renal = system: 786-0 renal
COLO 205 colon = system: COLO 205 colon

Measured: growth

O=C(O)c1ccc(=O)[nH]c1
inactive: NCI-H23 lung 88.5% and 105% | NCI-H226 lung 96.3% and 89.5% | NCI-H322M lung 108% and 105% | HOP-62 NSCLC 98.8% and 85.9% | NCI-H460 lung 111% and 104% | HOP-92 NSCLC 100% | NCI-H522 lung 101% and 99.9% | A549/ATCC NSCLC 87.7% | 786-0 renal 96.7% and 99.6% | COLO 205 colon 98.3% and 98.9%

C[C@]12CC[C@H](O)C[C@@H]1CC[C@@H]1[C@@H]2CC[C@]2(C)OC(=O)CC[C@@H]12
inactive: NCI-H23 lung 108% | NCI-H226 lung 102% | NCI-H322M lung 87.2% | HOP-62 NSCLC 97.3% | NCI-H460 lung 109% | HOP-92 NSCLC 91.1% | NCI-H522 lung 81.2% | A549/ATCC NSCLC 72.8% | 786-0 renal 88.7% | COLO 205 colon 72.5%

O=CC1(c2ccccc2)CCN(Cc2ccccc2)CC1
inactive: NCI-H23 lung 101% | NCI-H226 lung 98.2% | NCI-H322M lung 105% | HOP-62 NSCLC 112% | NCI-H460 lung 110% | HOP-92 NSCLC 97.3% | NCI-H522 lung 105% | A549/ATCC NSCLC 95.4% | 786-0 renal 108% | COLO 205 colon 109%

CC[C@H](CC[C@@H](C)[C@H]1CC[C@H]2[C@@H]3CC[C@H]4C[C@]5(CC[C@]4(C)[C@H]3CC[C@]12C)OO[C@](C)(C(F)(F)F)O5)C(C)C
inactive: NCI-H23 lung 92.3% | NCI-H226 lung 89.7% | NCI-H322M lung 91.5% | HOP-62 NSCLC 81.7% | NCI-H460 lung 95.1% | HOP-92 NSCLC 87.4% | NCI-H522 lung 92.8% | A549/ATCC NSCLC 95.3% | 786-0 renal 97% | COLO 205 colon 96.4%

CC[C@H](C)[C@H](NC(=O)CN(C)C)C(=O)N(C)[C@H](C[C@@H](OC(C)=O)c1nc(C(=O)NC23CC(C(=O)OC)(C2)C3)cs1)C(C)C
active: NCI-H460 lung 7.29% | COLO 205 colon -35.8%
inactive: NCI-H23 lung 33.3% | NCI-H226 lung 35.2% | NCI-H322M lung 39.2% | HOP-62 NSCLC 20.1% | HOP-92 NSCLC 57.2% | NCI-H522 lung 12% | A549/ATCC NSCLC 19.3% | 786-0 renal 26.4%

C#COc1cccc(Nc2ncnc3cc(NC(=O)CF)ccc23)c1
inactive: NCI-H23 lung 81.4% [6.25 µM] | NCI-H226 lung 83.4% [6.25 µM] | NCI-H322M lung 70.5% [6.25 µM] | HOP-62 NSCLC 30.3% [6.25 µM] | NCI-H460 lung 21.4% [6.25 µM] | HOP-92 NSCLC 47.7% [6.25 µM] | A549/ATCC NSCLC 40% [6.25 µM] | 786-0 renal 30.7% [6.25 µM] | COLO 205 colon 13.2% [6.25 µM]
active: NCI-H522 lung -25.3% [6.25 µM]

C[C@]12CC[C@H]3[C@@H](C[C@@H]4SC(Nc5ccccc5)=N[C@@]45C/C(=N/O)CC[C@]35C)[C@@H]1CCC2=O
inactive: NCI-H23 lung 79.5% | NCI-H226 lung 114% | NCI-H322M lung 94.5% | HOP-62 NSCLC 94% | NCI-H460 lung 56.4% | HOP-92 NSCLC 107% | NCI-H522 lung 71.5% | A549/ATCC NSCLC 88.9% | 786-0 renal 18.4% | COLO 205 colon 97%

Cc1nnc([S-])o1.[Au+].c1ccc([PH+](c2ccccc2)c2ccccc2)cc1
inactive: NCI-H23 lung 61.5% | NCI-H226 lung 114% | NCI-H322M lung 88.4% | HOP-62 NSCLC 121% | NCI-H460 lung 86% | A549/ATCC NSCLC 76.4% | 786-0 renal 38.8% | COLO 205 colon 55.4%
active: HOP-92 NSCLC -9.28% | NCI-H522 lung -81.1%

CN1CCN(c2ccc(Cl)cc2)CC1
inactive: NCI-H23 lung 73.6% | NCI-H226 lung 93.8% | NCI-H322M lung 94.2% | HOP-62 NSCLC 93.1% | NCI-H460 lung 44.6% | HOP-92 NSCLC 93.7% | NCI-H522 lung 44.3% | A549/ATCC NSCLC 69.1% | 786-0 renal 104% | COLO 205 colon 89.8%

CC1=CC(=O)CCC12CCOC2=O (stereo not given)
inactive: NCI-H23 lung 102% | NCI-H226 lung 101% | NCI-H322M lung 96.4% | HOP-62 NSCLC 99.5% | NCI-H460 lung 102% | HOP-92 NSCLC 102% | NCI-H522 lung 96.1% | A549/ATCC NSCLC 97.8% | 786-0 renal 93.9% | COLO 205 colon 116%

CCCC1CCCCC12C(=O)NC(=O)NC2=O (stereo not given)
inactive: NCI-H23 lung 97.2% and 101% | NCI-H226 lung 91.1% | NCI-H322M lung 105% and 94.3% | HOP-62 NSCLC 107% | NCI-H460 lung 101% and 109% | HOP-92 NSCLC 103% | NCI-H522 lung 95.5% and 89.7% | A549/ATCC NSCLC 104% and 98.2% | 786-0 renal 102% and 96.6% | COLO 205 colon 104% and 110%

C/C(=C\c1ccn(-c2ccc(N)c(C(F)(F)F)c2)n1)[C@@H]1C[C@@H]2O[C@]2(C)CCC[C@H](C)[C@H](O)[C@@H](C)C(=O)C(C)(C)[C@@H](O)CC(=O)O1
active: COLO 205 colon -16.5%
inactive: NCI-H23 lung 32.9% | NCI-H226 lung 52% | NCI-H322M lung 23.2% | HOP-62 NSCLC 41% | NCI-H460 lung 12.7% | HOP-92 NSCLC 52.4% | NCI-H522 lung 30.3% | A549/ATCC NSCLC 31.1% | 786-0 renal 27.4%

C[C@]12CCc3sc(Nc4ccc(F)cc4)nc3C1=CC[C@@H]1[C@@H]2CC[C@]2(C)C(=O)CC[C@@H]12
inactive: NCI-H23 lung 72.8% | NCI-H226 lung 86.7% | NCI-H322M lung 82.1% | HOP-62 NSCLC 82% | NCI-H460 lung 69.9% | HOP-92 NSCLC 96.8% | NCI-H522 lung 62% | A549/ATCC NSCLC 79.5% | COLO 205 colon 86%
active: 786-0 renal 5.28%

CCCCCCCCCCCCCCCC[n+]1ccccc1
inactive: NCI-H322M lung 11.4% and 40.2%
active: NCI-H23 lung -38.3% and -24.8% | NCI-H226 lung -77.3% and -0.958% | HOP-62 NSCLC -84.4% and -49.3% | NCI-H460 lung -88.3% and -83.1% | HOP-92 NSCLC -48.4% and -41.7% | NCI-H522 lung -57.3% and -67.7% | A549/ATCC NSCLC -61.4% | 786-0 renal -73% and -92.8% | COLO 205 colon -77.6% and -71.5%

O=c1[nH]c(=O)n(Cl)c(=O)n1Cl
inactive: NCI-H23 lung 99.2% | NCI-H226 lung 98.4% and 104% | NCI-H322M lung 108% and 119% | HOP-62 NSCLC 109% and 98.3% | NCI-H460 lung 116% and 109% | HOP-92 NSCLC 101% and 91.2% | NCI-H522 lung 101% and 100% | A549/ATCC NSCLC 105% and 112% | 786-0 renal 115% and 99.5% | COLO 205 colon 117% and 123%

C[N+]1(CC#CC[N+]2(C)CCCC2)CCCC1
inactive: NCI-H23 lung 111% | NCI-H226 lung 91.1% | NCI-H322M lung 99.8% | HOP-62 NSCLC 105% | NCI-H460 lung 106% | HOP-92 NSCLC 90.6% | NCI-H522 lung 99.5% | A549/ATCC NSCLC 107% | 786-0 renal 99.2% | COLO 205 colon 103%

COc1ccc(O)c2c(=O)c3c(OC)cc4c(c3oc12)[C@@H]1C=CO[C@@H]1O4
active: NCI-H23 lung 6.73% | NCI-H460 lung 8.73%
inactive: NCI-H226 lung 36.8% | NCI-H322M lung 42.4% | HOP-62 NSCLC 36.6% | HOP-92 NSCLC 70.5% | NCI-H522 lung 41.9% | A549/ATCC NSCLC 50% | 786-0 renal 74.6% | COLO 205 colon 36.1%

[N-]=[N+]=CC(=O)CCC(=O)C=[N+]=[N-]
inactive: NCI-H23 lung 105% | NCI-H226 lung 100% | NCI-H322M lung 95.8% | HOP-62 NSCLC 92.6% | NCI-H460 lung 112% | HOP-92 NSCLC 90.6% | NCI-H522 lung 110% | A549/ATCC NSCLC 113% | 786-0 renal 99.3% | COLO 205 colon 117%

CCCCS(=O)(=O)Cl
inactive: NCI-H23 lung 108% | NCI-H226 lung 100% | NCI-H322M lung 111% | HOP-62 NSCLC 122% | NCI-H460 lung 106% | HOP-92 NSCLC 97.4% | NCI-H522 lung 99.8% | A549/ATCC NSCLC 109% | 786-0 renal 103% | COLO 205 colon 109%

c1ccc(CCN2CCCCC2)nc1
inactive: NCI-H23 lung 103% | NCI-H226 lung 101% | NCI-H322M lung 106% | HOP-62 NSCLC 95.6% | NCI-H460 lung 114% | HOP-92 NSCLC 91.7% | NCI-H522 lung 101% | A549/ATCC NSCLC 95.7% | 786-0 renal 101% | COLO 205 colon 106%

N#CCc1ccc(CC#N)cc1
inactive: NCI-H23 lung 103% | NCI-H226 lung 90.4% | NCI-H322M lung 107% | HOP-62 NSCLC 88.4% | NCI-H460 lung 101% | NCI-H522 lung 91.5% | A549/ATCC NSCLC 82.1% | 786-0 renal 97.5% | COLO 205 colon 111%
active: HOP-92 NSCLC 3.82%

CC1(C)N(Nc2ccccc2)C(=O)C2CCCN21 (stereo not given)
inactive: NCI-H23 lung 97.2% | NCI-H226 lung 84.6% | NCI-H322M lung 87.4% | HOP-62 NSCLC 76.1% | NCI-H460 lung 99.8% | HOP-92 NSCLC 52.7% | NCI-H522 lung 53.2% | A549/ATCC NSCLC 79.4% | 786-0 renal 33.4% | COLO 205 colon 104%

COc1ccc(/C=C(/C)[N+](=O)[O-])cc1OC
active: HOP-92 NSCLC -6.58% and -11.5% | NCI-H522 lung -88.2% and -73.2% | 786-0 renal -53.1% and -23.3% | COLO 205 colon -69.3% and -76.2%
inactive: NCI-H23 lung 62.2% and 58.1% | NCI-H226 lung 88.7% and 79.2% | NCI-H322M lung 48% and 94.5% | HOP-62 NSCLC 48.3% | NCI-H460 lung 34.2% and 22.9% | A549/ATCC NSCLC 53.7% and 52.9%
